Screening data from PubChem.
A selection: hits, their analogues and other compounds. The true share with any hit is near 22%.
Shiga toxin inh – A qHTS for Small Molecule Inhibitors of Shiga Toxin; inhibition, % at 38.7 µM; AID 2315, 2010; 9.2% of 290,000 active; Vero cells, Shiga toxin protein synthesis inhibition reporter; in the data active = inhibition mostly above about 28%, no sharp cut-off; inactive = mostly below about 43%; also: 0% is about no effect
LmPK inh – qHTS Assay for Inhibitors of Leishmania Mexicana Pyruvate Kinase (LmPK). Q27686. purified LmPK, Kinase-Glo ATP luminescence, 1 h. Potency, µM (top dose mostly 57.5 µM), without a hit: top-dose activity change, negative = inhibition, most hits filed as inhibitors. 0.37% of 290,000 active; also: potency is read from the fitted curve at half-maximal effect; % is scaled to controls: 0 for no effect and ±100 for the full control effect
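In 50 mM imidazole pH 7.2 with 7 mM MgCl2, LmPK (0.1 nM) turned over PEP (0.5 mM) and ADP (0.1 mM) for 1 h at room temperature. Luciferase read-out of ATP.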
Pf growth 48h – Primary qHTS for delayed death inhibitors of the malarial parasite plastid, 48 hour incubation; Potency, µM (highest dose often 28.7 µM), inactives show at the top dose activity change, negative = inhibition, actives largely listed as inhibitors; 5.9% of 310,000 active; P. falciparum luciferase growth in erythrocytes, 48 h; AID 504832, 2011; also: potency is read from the fitted curve at half-maximal effect; % is scaled to controls: 0 for no effect and ±100 for the full control effect
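In quantitative HTS format, infected erythrocytes bearing luciferase-reporter parasites were treated for a single generation at 37 C. Luminescence after adding detection reagent served as the growth measure.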
Pf growth 96h – Primary qHTS for delayed death inhibitors of the malarial parasite plastid, 96 hour incubation; P. falciparum luciferase reporter growth, 96 h; Potency, µM (top dose mostly 28.7 µM), for inactives: top-dose activity change, negative = inhibition, actives largely listed as inhibitors; 6.9% of 320,000 active; also: potency is read from the fitted curve at half-maximal effect; % is scaled to controls: 0 for no effect and ±100 for the full control effect
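Delayed-death screen, second-generation endpoint: infected erythrocytes, 2% hematocrit, 0.05% parasitemia final; 96 hours at 37 C, 5% CO2; luciferase detection reagent; luminescence decrease equals reduced growth.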
Cycloheximide cs – Cycloheximide Counterscreen for Small Molecule Inhibitors of Shiga Toxin. cell reporter, cycloheximide protein synthesis inhibition counterscreen. max response, %. 12% of 300,000 active. AID 2314, 2010; in the data active = max response mostly above about 13%, no sharp cut-off; inactive = mostly below about 14%; also: read at 38.3 µM for the half of the compounds with a filed dose; 0% is about no effect
An asterisk follows results filed as active; u = inconclusive; x = no result given; + = active, no number; [ ] = dose if it differs, or a comment. Unless noted, calls follow the shape of the dose curve; as a rule, active = well fitted inhibition curve with a large enough effect; inconclusive = small, poorly fitted or top-dose-only effect, or another doubt; inactive = no such curve, though single readings can be large or run the other way.

SMILES	Shiga toxin inh	LmPK inh	Pf growth 48h	Pf growth 96h	Cycloheximide cs
CCOCCCNC(=O)c1ccc(N2CCCC2)c(NS(=O)(=O)c2ccc(C)cc2)c1	12	-8%	10%	28%	11
CSc1nc(SCCN(C)C)c2c3c(sc2n1)COC(C)(C)C3	-4	-4%	u	u	-1
CCN(CC)c1ccc(C(=O)NC(=S)Nc2cc(S(=O)(=O)N3CCOCC3)ccc2-n2cncn2)cc1	-8	4%	-12%	-9%	-4
COC(=O)c1ccc(-c2ccc(/C=N/NC(=O)CC3(C)OCCCO3)o2)cc1	43*	-8%	26%	6%	36*
Cc1cccc(-c2cc3nc4c(c(N5CCCC(O)C5)n3n2)CCC4)c1 (stereo not given)	-5	-2%	6.6µM*	-31%	-2
CC(=O)N1CCOc2ccc(S(=O)(=O)N3CCC(C(=O)NCc4ccc(C)cc4)CC3)cc21	14	7%	-14%	85%	-3
O=C(CCCc1c[nH]c2ccccc12)N1CCCCCC1	38	1%	2%	5.9µM*	20*
O=C(Nc1cc2c(cc1Br)OCCO2)c1cccs1	181*	-13%	134%	x	42*
COc1ccc(CNCCC2(Cc3ccccc3)CC(C)N(C)CC2C)cc1OC (stereo not given)	7	-2%	u	-4%	-1
CC(C)Cc1nnc(NC(=O)CCC(=O)N2CCCCC2)s1	-14	0%	10%	9%	-2
O=C(Nc1cccc(Cl)c1)C1CCCN(C2=NS(=O)(=O)c3ccccc32)C1 (stereo not given)	x	x	u	-23%	x
CC1=CC(C)(C)N2C(=O)C3(C(C#N)=C(N)Oc4cc(C)oc(=O)c43)c3cccc1c32 (stereo not given)	-7	10%	u	15µM*	-2
CS(=O)(=O)N1CCC(Oc2ccccc2C(=O)NC2CCOC2)CC1 (stereo not given)	9	6%	-2%	0%	2
O=S(=O)(NCc1nnc2c(C(F)(F)F)cc(Cl)cn12)c1ccccc1	-5	-2%	16%	7%	-4
COC(=O)C1=C(c2ccc3ccccc3c2)C[C@@H]2CC[C@H]1N2C(=O)N1CCCC1	x	x	9.3µM*	u	x
O=C(Nc1ccccc1C(=O)NCc1ccco1)Nc1cccc2ccccc12	36	3%	u	-31%	10
COc1ccc(NCc2cc3cc(OC)ccc3[nH]c2=O)cc1	-8	7%	-20%	-28%	-3
Cc1cc(NC(=O)c2ccc(N3CCCC3)c([N+](=O)[O-])c2)no1	23	-2%	u	u	20*
Nc1ccc(N)cc1	95*	x	u	u	35*
Cc1c(Cl)cnc(NC(=O)COC(=O)c2ccc3ncsc3c2)c1Cl	60*	1%	272%	161%	34*
Cc1nnc(NC(=O)CCn2c(=O)oc3ccccc32)s1	43	-6%	9%	47%	6
O=C1CC2OCC=C3CN4CCC56c7ccccc7N1C5C2C3CC46 (stereo not given)	-7	x	x	x	-4
CC1SC(C)C(=O)N(CC(=O)Nc2ccc([N+](=O)[O-])cc2)C1=O (stereo not given)	-6	8%	-2%	u	-3
O=C(O)Cc1ccc(N=Nc2c(O)c(C(=O)O)cc3ccccc23)cc1	133*	-5%	28%	u	56*
CCOC(=O)N1CCN(C(=O)CN(C2CCCCC2)S(=O)(=O)c2ccc(C)cc2)CC1	9	4%	10µM*	-4%	3
CCN(CC)CCN(C(=O)c1ccc2c(c1)CCCC2)c1nc2ccc(F)cc2s1	42	-3%[11.5 µM]	u	u	16
CN1C[C@H](C(=O)N[C@]2(C)O[C@@]3(O)[C@@H]4CCCN4C(=O)[C@H](Cc4ccccc4)N3C2=O)C=C2c3cccc4[nH]cc(c34)C[C@H]21	x	x	0.3µM*	0.3µM*	x
CC(C)CNC(=O)c1c(N)n(/N=C/c2cccnc2)c2nc3ccccc3nc12	-29	10%	6%	3.3µM*	-4
